Test systems include SK-MEL-2 melanoma; EKVX NSCLC; SN12C renal; UO-31 renal; TK-10 renal; ACHN renal; CAKI-1 renal; A498 renal; CCRF-CEM leukemia; MOLT-4 leukemia; SR leukemia; RPMI-8226 leukemia; OVCAR-8 ovarian; OVCAR-5 ovarian; OVCAR-4 ovarian; SK-OV-3 ovarian; IGROV1 ovarian; OVCAR-3 ovarian; HS 578T breast; NCI/ADR-RES ovarian.
Holding throughout (assay): NCI-60 one-dose screen, 48 h (100 = growth as untreated, 0 = no growth, -100 = all killed)
Common to all, as to conditions: 10 µM unless noted

These results are taken from PubChem BioAssay (NCI).

The structures appear in SMILES notation. This is part of a sample that, as a whole, favours compounds with a hit. Of some 83,000 tested, about 20% had one in any assay.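 Growth was measured after 48 h exposure to one concentration of compound in 96-well plates. Values under 10 count as active.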 A number with no mark means an inactive call. Active and inactive are the calls of the source.

As to `CN(C)S(=O)(=O)Oc1ccc(-c2sc3cc(OS(=O)(=O)N(C)C)ccc3c2C(=O)c2ccc(OCCN3CCCCC3)cc2)cc1`, the growth is 75.5% in the test on SK-MEL-2 melanoma; 68.9% in the test with EKVX NSCLC; 87.1% in the test on SN12C renal; 43.6% in the test on UO-31 renal; 79% in the test on TK-10 renal; 32.3% with ACHN renal. For the same compound, the growth in the test with CAKI-1 renal is 73.4%; in the test on A498 renal it was 85.2%; in the test with CCRF-CEM leukemia, 18.8%; in the test with MOLT-4 leukemia it was 36.6%; in the test on SR leukemia, -20.2% (active); in the test on RPMI-8226 leukemia it was 38.1%. Also, the growth in the test on OVCAR-8 ovarian is 43.8%; with OVCAR-5 ovarian, 78.4%; with OVCAR-4 ovarian, 49.7%; in the test with SK-OV-3 ovarian, 62.4%; in the test with IGROV1 ovarian, 81%; in the test with OVCAR-3 ovarian, 69.3%. For the same compound, the growth was 59.7% with HS 578T breast and 72.3% in the test on NCI/ADR-RES ovarian.
On to `C/C(Cc1ccc(Cl)cc1)=C(\c1ccc(OCCCN(C)C)cc1)c1ccc(OC(=O)Cc2ccccc2)cc1`, for which the growth with SK-MEL-2 melanoma was 100%; with EKVX NSCLC it was 101%; in the test with SN12C renal, 105%; with UO-31 renal it was 96%; in the test on TK-10 renal, 98.4%; in the test on ACHN renal, 107%. The growth with CAKI-1 renal is 97%; with A498 renal, 113%; with CCRF-CEM leukemia, 83.6%; in the test with MOLT-4 leukemia it was 77.3%; in the test with SR leukemia, 77.3%; in the test on RPMI-8226 leukemia it was 105%. The growth in the test with OVCAR-8 ovarian is 113%; with OVCAR-5 ovarian it was 105%; with OVCAR-4 ovarian it was 107%; with SK-OV-3 ovarian, 85.6%; with IGROV1 ovarian it was 106%; in the test on OVCAR-3 ovarian it was 101%. Moreover, the figures for the growth in the test on HS 578T breast and in the test with NCI/ADR-RES ovarian were 105% and 103%, respectively.
On to `CC(=O)O[C@H]1C[C@@H]2C(C)(C)C(=O)CC[C@@]2(C)c2ccc(C(C)C)cc21`, for which the growth is 109% in the test on SK-MEL-2 melanoma; 99.3% in the test with EKVX NSCLC; 107% with SN12C renal; 91.8% in the test with UO-31 renal; 97.2% in the test with TK-10 renal; 107% in the test with ACHN renal. The growth was 89.6% in the test with CAKI-1 renal; 100% with A498 renal; 108% with CCRF-CEM leukemia; 108% with MOLT-4 leukemia; 105% in the test on SR leukemia; 108% with RPMI-8226 leukemia. Moreover, the growth with OVCAR-8 ovarian is 101%; in the test with OVCAR-5 ovarian, 119%; with OVCAR-4 ovarian, 104%; in the test on SK-OV-3 ovarian it was 109%; in the test on IGROV1 ovarian, 101%; with OVCAR-3 ovarian it was 102%. Also, the growth in the test on HS 578T breast is 102%; in the test on NCI/ADR-RES ovarian it was 108%.
Turning to `CCN(CC)CCN1C(=O)c2c(c(C)c3c(oc4ccc(O)cc43)c2C)C1=O`, the growth in the test on SK-MEL-2 melanoma is 89%; with EKVX NSCLC, 83.2%; in the test with SN12C renal, -41.9% (active); in the test on UO-31 renal, -92.4% (active); with TK-10 renal, -13.9% (active); in the test on ACHN renal it was -80.4% (active). The growth in the test with CAKI-1 renal is -6.73% (active); in the test with A498 renal it was 91.7%; in the test on CCRF-CEM leukemia it was -14.7% (active); in the test on MOLT-4 leukemia, 10.2%; in the test with SR leukemia it was 28.5%; with RPMI-8226 leukemia, -37.3% (active). The growth with OVCAR-8 ovarian is -5.2% (active); in the test with OVCAR-5 ovarian, 97.6%; in the test with OVCAR-4 ovarian it was 14.9%; in the test on SK-OV-3 ovarian, 101%; with IGROV1 ovarian, 1.64% (active); with OVCAR-3 ovarian it was -68.2% (active). The growth in the test on HS 578T breast is 72.9%; with NCI/ADR-RES ovarian, 21.7%.
As to `Oc1c(CN2CCOCC2)cc(COCc2ccccc2)c2cccnc12`, the growth in the test on SK-MEL-2 melanoma was 36.9%; in the test on EKVX NSCLC, 92.5%; in the test with SN12C renal it was 39.9%; with UO-31 renal, 6.45% (active); in the test with TK-10 renal, 31.1%; with ACHN renal, 12.6%. In addition, the growth in the test with CAKI-1 renal is 13.5%; in the test with A498 renal, 49.7%; with CCRF-CEM leukemia, 11.7%; with MOLT-4 leukemia, 15.3%; in the test with SR leukemia, 13.4%; in the test with RPMI-8226 leukemia, 29.1%. Also, the growth is 14.5% in the test with OVCAR-8 ovarian; 37.8% with OVCAR-5 ovarian; 24.5% in the test on OVCAR-4 ovarian; 9.56% (active) in the test on SK-OV-3 ovarian; 16.2% in the test on IGROV1 ovarian; 19.7% in the test on OVCAR-3 ovarian. The growth in the test with HS 578T breast was 68.4%; in the test with NCI/ADR-RES ovarian it was 7.42% (active).
For `CC1(C)CC(=O)c2c(nn(-c3ccc(Br)cc3)c2-c2cn(-c3ccccc3)nc2-c2cccnc2)C1`, the growth was 98.1% in the test with SK-MEL-2 melanoma; 92.5% in the test on EKVX NSCLC; 92.7% with SN12C renal; 65.4% in the test on UO-31 renal; 140% in the test on TK-10 renal; 93.4% with ACHN renal. Further, the growth with CAKI-1 renal is 66.5%; in the test on A498 renal it was 98.5%; in the test with CCRF-CEM leukemia, 94.4%; in the test with MOLT-4 leukemia, 81.5%; in the test on SR leukemia, 112%; with RPMI-8226 leukemia, 72.5%. For the same compound, the growth in the test on OVCAR-8 ovarian was 97.6%; in the test with OVCAR-5 ovarian, 106%; with OVCAR-4 ovarian it was 84.5%; in the test with SK-OV-3 ovarian it was 82.5%; with IGROV1 ovarian, 93.9%; in the test with OVCAR-3 ovarian, 99.7%. Besides, the growth was 98.1% with HS 578T breast and 94% in the test on NCI/ADR-RES ovarian.
Regarding `CC1C=CC(OC(=O)C(C)(O)CCC(O)(C(=O)OC2CC(O)C(C(C)C)CC2(C)O)C(C)C)(C(C)C)CC1` (stereo not given), the growth in the test with SK-MEL-2 melanoma is -81.6% [4.63 µM] (active); in the test on EKVX NSCLC, -73.6% [4.63 µM] (active); with SN12C renal, -62.4% [4.63 µM] (active); in the test on UO-31 renal it was -99.6% [4.63 µM] (active); with TK-10 renal, -86.1% [4.63 µM] (active); with ACHN renal, -93.8% [4.63 µM] (active). In addition, the growth in the test on CAKI-1 renal is -97.3% [4.63 µM] (active); in the test with A498 renal, -92.3% [4.63 µM] (active); with CCRF-CEM leukemia it was -31.8% [4.63 µM] (active); in the test on MOLT-4 leukemia it was -46.4% [4.63 µM] (active); in the test on SR leukemia it was -24.7% [4.63 µM] (active); in the test with RPMI-8226 leukemia it was -39.7% [4.63 µM] (active). Also, the growth is -9.1% [4.63 µM] (active) with OVCAR-8 ovarian; -85.3% [4.63 µM] (active) in the test on OVCAR-5 ovarian; -90.5% [4.63 µM] (active) in the test with OVCAR-4 ovarian; -91.5% [4.63 µM] (active) in the test on SK-OV-3 ovarian; -70.6% [4.63 µM] (active) in the test with IGROV1 ovarian; -94.3% [4.63 µM] (active) with OVCAR-3 ovarian. The growth is 22.4% [4.63 µM] with HS 578T breast and -9.57% [4.63 µM] (active) with NCI/ADR-RES ovarian.
